Source: PubChem BioAssay
FECH inh: human FECH heme synthesis enzyme inhibition; P22830; purified FECH, Ni-mesoporphyrin absorbance 550 nm; calls only at 10 µM (by protocol); hit rate 3.3% among 20,000;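 active = enzyme reaction rate more than 3 SD below the solvent-only control wells on the same plate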;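 also: lower slope than DMSO wells means FECH inhibition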
Target sequence (P22830 whole entry, looked up): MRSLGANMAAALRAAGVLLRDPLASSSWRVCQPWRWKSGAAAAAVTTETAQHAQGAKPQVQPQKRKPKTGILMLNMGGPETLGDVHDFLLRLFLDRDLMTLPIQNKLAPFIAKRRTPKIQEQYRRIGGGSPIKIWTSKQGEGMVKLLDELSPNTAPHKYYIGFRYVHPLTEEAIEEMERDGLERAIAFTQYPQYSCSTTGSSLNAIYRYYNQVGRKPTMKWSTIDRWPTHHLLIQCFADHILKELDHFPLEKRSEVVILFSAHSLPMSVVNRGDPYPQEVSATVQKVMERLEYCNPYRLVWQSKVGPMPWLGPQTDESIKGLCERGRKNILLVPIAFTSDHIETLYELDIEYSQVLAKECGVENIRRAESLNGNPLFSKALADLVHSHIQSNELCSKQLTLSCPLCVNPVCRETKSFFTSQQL
Of the large screens only hits and unclear results are named; the others gave an inactive call. Shown is part of a subset that was picked to be rich in hits.

Cc1ccccc1-c1noc(CCC(=O)NC(C)c2cn3ccsc3n2)n1 (configuration not stated)	none
COc1cccc(NC(=O)CN2CCCN(Cc3cccc(C)c3)S2(=O)=O)c1	FECH inh active
CCOc1ccccc1NC(=O)CN1CCN(Cc2ccccc2Cl)S1(=O)=O	none
Cc1cc(C)cc(C(=O)Nc2cc(C)nn2-c2ncnc3c2cnn3-c2ccc(Cl)cc2)c1	none
CC(=O)Nc1ccc(CN(Cc2ccc(F)cc2)CC2CCCO2)cc1 (configuration not stated)	none
CCCc1c(C)nc2ncnn2c1Sc1ccc(NC(=O)CC)cc1	none
CCc1ccc2c(c1)-c1ccccc1S(=O)(=O)N2CC(=O)NCc1ccccn1	FECH inh active
CN(CCOc1ccccc1)c1ncnc2[nH]ccc12	FECH inh active
O=C(CN1C(=O)c2ccccc2S1(=O)=O)Nc1ccc(Cl)cc1C(F)(F)F	none
COc1cc(OC)c(NC(=O)CN2CCN(Cc3ccccc3F)S2(=O)=O)cc1Cl	none
CC(C)C(=O)Nc1nc2n(n1)C(c1ccccc1Cl)C=C(c1ccc(Cl)cc1)N2 (configuration not stated)	none
CC(C)Cc1nnc(SCC(=O)O)n1-c1ccccc1Cl	none
CCCCOC(=O)c1ccc(NC(=O)CN2c3ccc(F)cc3-c3ccccc3S2(=O)=O)cc1	FECH inh active
CC(C)c1ccc2c(c1)-c1ccccc1S(=O)(=O)N2CC(=O)NCc1ccncc1	FECH inh active
COc1ccc(N2C(=O)N(Cc3ccc(C(C)(C)C)cc3)c3ccccc3S2(=O)=O)cc1OC	none
Cc1nnnn1-c1ccc(Cc2n[nH]c(Cc3ccccc3)n2)cc1	FECH inh active
CC(C)(C)NS(=O)(=O)c1cc(C(=O)N2CCCCC2)cs1	FECH inh active
COc1ccc(NC(=O)CN2CCN(Cc3ccccc3C)S2(=O)=O)cc1Cl	none
O=C(CN1CCN(Cc2ccc(F)cc2)S1(=O)=O)Nc1cccc(F)c1	none
COc1ccc(CNc2cc(C)nc3nc(-c4cccnc4)nn23)cc1	none
COC(=O)c1c(NC(=O)c2ccc(Cl)s2)sc2c1CCN(C(C)C)C2	none
CN1CCN(C(=O)c2ccc3oc(=O)n(Cc4ccccc4)c3c2)CC1	none
CCC1=C(c2ccc(OC)cc2)S(=O)(=O)N(CC(=O)NCc2cccs2)C1=O	none
O=C(CN1CCCN(Cc2ccccc2Cl)S1(=O)=O)Nc1cc(F)ccc1F	none
Cc1nnnn1-c1cccc(-c2n[nH]c(Cc3ccccc3)n2)c1	none
Cc1ccccc1-c1nc2nc(CNc3ccccc3F)cc(=O)n2[nH]1	FECH inh active
CCc1cccc(CC)c1NS(=O)(=O)c1cc(N2C(=O)CCS2(=O)=O)ccc1OC	none
O=S(=O)(NCc1nc2cccnc2n1C1CCCCC1)c1cccc2nsnc12	none
Cc1ccc(NC(=O)c2ccccc2C)cc1OCc1cc(=O)n2cccc(C)c2n1	none
O=C(Nc1cccc(N2CCCS2(=O)=O)c1)c1cccc(Br)c1	none
COc1ccccc1CNC(=O)c1[nH]cnc1C(=O)NCC1CCCCC1	FECH inh active
O=C1CNCC(C(=O)N2CCN(c3cccc(C(F)(F)F)c3)CC2)N1 (configuration not stated)	none
Cc1cc(N2CCCC2)nc(N2CCN(S(=O)(=O)c3ccccc3)CC2)n1	none
COc1ccc(NC(=O)Cn2c(C(=O)OC(C)C)cc3ccsc32)cc1	none
Cc1cc2nc(CSc3ccccc3C)cc(=O)n2o1	none
Cc1cc(C)cc(NC(=O)CN2C(=O)CN(C)C(=O)c3ccccc32)c1	none
COC(=O)C1CCN(S(=O)(=O)c2cc(N3C(=O)CCS3(=O)=O)ccc2C)CC1	FECH inh active
CCc1c(C)nc2ncnn2c1Sc1ccc(NC(=O)c2ccc(Br)cc2)cc1	FECH inh active
Cc1cc(C)n(CC2(CNC(=O)c3cccc4nccnc34)CC2)n1	none
Cc1cc(N2CCOCC2)nc(N2CCN(S(=O)(=O)c3ccc4c(c3)Cc3ccccc3-4)CC2)n1	none
COc1ccccc1CNc1ncnc2oc3c(c12)CCCC3	none
Cc1nn(C)c(C)c1CCCN(C)c1ncc(NS(=O)(=O)c2cccc(F)c2)cc1C(=O)O	none
COc1cccc(NC(=O)c2nc3ccccc3n(C)c2=O)c1	none
Cc1ccc(-n2ncc3c(-n4nc(C)cc4NC(=O)CCC4CCCC4)ncnc32)c(C)c1	none
COc1cccc(N2CCN(S(=O)(=O)c3cc(C(=O)N4CCCC4)cs3)CC2)c1	none
CN(C)CCn1ccnc1-c1cc(CN(C)C)cs1	none
Cc1ccc(C)c(CN2CCCN(CC(=O)Nc3ccc(C)c(F)c3)S2(=O)=O)c1	none
CCn1c(C2CCN(C(=O)c3cc(C(C)C)[nH]n3)CC2)n[nH]c1=O	none
CC(C)N(CCN1CCCCCC1)Cc1ccc(C(=O)O)cc1	none
CN1CC(=O)N(CC(=O)Nc2ccccc2)c2ccccc2C1=O	none
c1ccc(-c2ncc(-c3nccn3CCCn3ccnc3)s2)cc1	none
COc1ccc(Cl)cc1NCc1cc(=O)n2[nH]c(-c3ccccc3C)nc2n1	none
CN(C1CCS(=O)(=O)C1)S(=O)(=O)c1ccc(N2C(=O)CCS2(=O)=O)cc1 (configuration not stated)	none
CCN(CC)CCCNC(=O)C1CCN(c2ccc(-c3ccccc3)nn2)CC1	none
Cn1c(=O)c(C(=O)Nc2ccc(Cl)cc2)nc2ccccc21	none
CC(C)c1cc(C(=O)NC(Cn2ccnc2)C(C)C)nc2ncnn12 (configuration not stated)	none
CCn1ncc(C(=O)NCc2nc3cc(C(C)(C)C)ccc3o2)c1C	none
Cc1cc(C)n(-c2cccc(-c3nccn3CCCn3ccnc3)c2)n1	none
COc1ccccc1CNC(=O)c1[nH]cnc1C(=O)NCC1CC1	none
CC(C)NC(=O)c1nc[nH]c1C(=O)N1CCc2ccccc2C1	none
COc1cccc(NC(=O)CN2C(=O)C3CCCCN3c3ccc(C(=O)N(C)C)cc32)c1 (configuration not stated)	none
CCc1ccccc1NCc1cc(=O)n2[nH]c(-c3ccccc3C)nc2n1	none
Cc1cccc(C)c1OCCCN(C)C(=O)c1ccc2nccn2c1	none
CCc1nc(OCC(=O)NCc2cccc(OC)c2)c2c(-c3ccc(F)cc3)noc2n1	FECH inh active
Cc1cccc(NC(=O)CN2CCN(Cc3ccc(F)cc3Cl)S2(=O)=O)c1	FECH inh active
O=C(NCCO)c1cc2n(n1)CCN(Cc1ccc3ccccc3n1)C2	none
Cc1cc(C)c2c(c1)NC(=O)C2CC(=O)NCCc1ncccc1C (configuration not stated)	none
CCc1ccc(-n2c(CN3CCN(S(=O)(=O)c4cccc(C)c4)CC3)nc3cccnc32)cc1	none
Cc1cccc(CN2CCN(CC(=O)Nc3ccc(C)c(C)c3)S2(=O)=O)c1	FECH inh active
O=C(CC1CCN(S(=O)(=O)c2ccccc2)CC1)NCCCN1CCC(N2CCCCC2)CC1	none
CC(C)NC(=O)c1ccccc1NC(=O)CN1c2ccc(C(C)C)cc2-c2ccccc2S1(=O)=O	none
CCc1ccc(CN(C)C(=O)c2cc(COc3ccccc3)[nH]n2)nc1	none
Cc1ccc(NS(=O)(=O)c2cc(N3C(=O)CCS3(=O)=O)ccc2C)cc1	none
CC(NC1CCN(C)CC1)c1ccc(-c2ccccc2)cc1 (configuration not stated)	none
CCc1c(C)nc2ncnn2c1Sc1ccc(NC(=O)Cc2ccc(OC)cc2)cc1	none
Cc1ccc(-c2nc3cccnc3n2CCNS(=O)(=O)Cc2ccccc2)cc1	FECH inh active
COc1ccc(Cl)cc1S(=O)(=O)NCCn1c(-c2ccc(C)cc2)nc2cccnc21	FECH inh active
CCC(=O)Nc1ccccc1-c1nnc(SCC(=O)Nc2ccc(Cl)cc2)[nH]c1=O	none
CCOc1ccc(NC(=O)CN2CCCN(Cc3cc(C)ccc3C)S2(=O)=O)cc1	FECH inh active
CCc1c(C)nc2ncnn2c1Sc1ccccc1NC(=O)Cc1ccc(OC)cc1	FECH inh active
